# Laboratory results as given in PubChem BioAssay AID1159580 (chemical genetic matrix, 2015).
# Among all 5,500 compounds or so, about 2,000 (36%) were called active. Not shown: some 18% with an inconclusive outcome. The list shows a part of the results. Values without a mark were called inactive. Rule as the data show it: active = normalized growth mostly below about 0.91 (no sharp cut-off); inconclusive = no clear call, values can overlap the other calls; inactive = mostly above about 0.92.
# Test: chemical genetic growth profiling, strain panel (AID 1159580);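 also: tested at 20 µM; growth read once vehicle control cultures reached saturation at 30 °C; 1 = growth at the plate median or of vehicle wells; lower values mean less growth of the strain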
# Settings: S. cerevisiae deletion strains, growth OD
smiles,measurement,setting,value
CC(=O)Oc1ccc(O)cc1,normalized growth,"locus YAL013W, strain DEP1, stronger effect = lower value",0.942
same,normalized growth,"locus YAL021C, strain ccr4, stronger effect = lower value",1.03
same,normalized growth,"locus YAL026C, strain drs2, stronger effect = lower value",0.953
same,normalized growth,"locus YAL030W, strain snc1, stronger effect = lower value",0.994
same,normalized growth,"locus YBL061C, strain skt5, stronger effect = lower value",0.977
same,normalized growth,"locus YBR009C, strain hhf1, stronger effect = lower value",0.963
same,normalized growth,"locus YBR021W, strain FUR4, stronger effect = lower value",0.796 (active)
same,normalized growth,"locus YBR023C, strain chs3, stronger effect = lower value",0.982
same,normalized growth,"locus YBR171W, strain sec66, stronger effect = lower value",0.974
same,normalized growth,"locus YBR229C, strain ROT2, stronger effect = lower value",1.02
same,normalized growth,"locus YBR231C, strain swc5, stronger effect = lower value",0.971
same,normalized growth,"locus YBR279W, strain paf1, stronger effect = lower value",0.986
same,normalized growth,"locus YCL011C, strain gbp2, stronger effect = lower value",0.989
same,normalized growth,"locus YCL016C, strain dcc1, stronger effect = lower value",0.999
same,normalized growth,"locus YCL029C, strain bik1, stronger effect = lower value",1.03
same,normalized growth,"locus YCL061C, strain MRC1, stronger effect = lower value",0.993
same,normalized growth,"locus YCL069W, strain vba3, stronger effect = lower value",0.987
same,normalized growth,"locus YCR088W, strain abp1, stronger effect = lower value",0.995
same,normalized growth,"locus YDL005C, strain med2, stronger effect = lower value",0.978
same,normalized growth,"locus YDL035C, strain GPR1, stronger effect = lower value",0.922
same,normalized growth,"locus YDL040C, strain nat1, stronger effect = lower value",0.994
same,normalized growth,"locus YDL074C, strain BRE1, stronger effect = lower value",1
same,normalized growth,"locus YDL101C, strain DUN1, stronger effect = lower value",1
same,normalized growth,"locus YDL134C, strain PPH21, stronger effect = lower value",0.89
same,normalized growth,"locus YDL185W, strain tfp1, stronger effect = lower value",1.03
same,normalized growth,"locus YDL192W, strain arf1, stronger effect = lower value",1.02
same,normalized growth,"locus YDR001C, strain nth1, stronger effect = lower value",0.987
same,normalized growth,"locus YDR069C, strain doa4, stronger effect = lower value",1.02
same,normalized growth,"locus YDR101C, strain arx1, stronger effect = lower value",1.02
same,normalized growth,"locus YDR137W, strain rgp1, stronger effect = lower value",0.936
same,normalized growth,"locus YDR150W, strain NUM1, stronger effect = lower value",0.999
same,normalized growth,"locus YDR159W, strain sac3, stronger effect = lower value",0.967
same,normalized growth,"locus YDR162C, strain NBP2, stronger effect = lower value",0.916
same,normalized growth,"locus YDR195W, strain ref2",0.997
same,normalized growth,"locus YDR297W, strain sur2, stronger effect = lower value",0.987
same,normalized growth,"locus YDR318W, strain mcm21, stronger effect = lower value",1
same,normalized growth,"locus YDR334W, strain swr1, stronger effect = lower value",0.986
same,normalized growth,"locus YDR335W, strain msn5, stronger effect = lower value",0.995
same,normalized growth,"locus YDR388W, stronger effect = lower value",1.02
same,normalized growth,"locus YDR392W, strain spt3, stronger effect = lower value",0.844
same,normalized growth,"locus YDR502C, strain sam2, stronger effect = lower value",1.02
same,normalized growth,"locus YEL003W, strain gim4, stronger effect = lower value",0.986
same,normalized growth,"locus YEL037C, strain rad23, stronger effect = lower value",0.987
same,normalized growth,"locus YEL061C, strain CIN8 (second series), stronger effect = lower value",0.98
same,normalized growth,"locus YEL061C, strain CIN8, stronger effect = lower value",1
same,normalized growth,"locus YER015W, strain faa2, stronger effect = lower value",0.992
same,normalized growth,"locus YER016W, strain bim1, stronger effect = lower value",1.01
same,normalized growth,"locus YER110C, stronger effect = lower value",1.04
same,normalized growth,"locus YER111C, strain swi4, stronger effect = lower value",0.969
same,normalized growth,"locus YER155C, strain BEM2 (second series), stronger effect = lower value",0.959
same,normalized growth,"locus YER155C, strain BEM2, stronger effect = lower value",1.01
same,normalized growth,"locus YER167W, strain BCK2, stronger effect = lower value",0.976
same,normalized growth,"locus YFR010W, strain ubp6, stronger effect = lower value",0.969
same,normalized growth,"locus YGL078C, strain dbp3, stronger effect = lower value",1.02
same,normalized growth,"locus YGL086W, strain mad1, stronger effect = lower value",0.984
same,normalized growth,"locus YGL167C, strain pmr1, stronger effect = lower value",0.988
same,normalized growth,"locus YGL173C, strain kem1, stronger effect = lower value",0.975
same,normalized growth,"locus YGL227W, strain vid30, stronger effect = lower value",0.983
same,normalized growth,"locus YGL240W, strain doc1, stronger effect = lower value",0.926
same,normalized growth,"locus YGL248W, strain PDE1, stronger effect = lower value",0.923
same,normalized growth,"locus YGL253W, strain hxk2, stronger effect = lower value",0.973
same,normalized growth,"locus YGR135W, strain pre9, stronger effect = lower value",0.99
same,normalized growth,"locus YGR229C, strain SMI1, stronger effect = lower value",0.572 (active)
same,normalized growth,"locus YGR252W, strain gcn5, stronger effect = lower value",0.87
same,normalized growth,"locus YHR013C, strain ard1, stronger effect = lower value",0.975
same,normalized growth,"locus YHR027C, strain rpn1, stronger effect = lower value",0.987
same,normalized growth,"locus YHR030C, strain SLT2, stronger effect = lower value",0.994
same,normalized growth,"locus YHR079C, strain IRE1 (second series), stronger effect = lower value",1.02
same,normalized growth,"locus YHR094C, strain hxt1, stronger effect = lower value",1.02
same,normalized growth,"locus YHR129C, strain ARP1, stronger effect = lower value",0.994
same,normalized growth,"locus YHR142W, strain chs7, stronger effect = lower value",0.996
same,normalized growth,"locus YHR200W, strain rpn10, stronger effect = lower value",1.03
same,normalized growth,"locus YIL066C, strain RNR3, stronger effect = lower value",0.852 (active)
same,normalized growth,"locus YIL073C, strain SPO22, stronger effect = lower value",0.89
same,normalized growth,"locus YIL125W, strain kgd1, stronger effect = lower value",1.02
same,normalized growth,"locus YIR030C, strain dcg1, stronger effect = lower value",1.04
same,normalized growth,"locus YJL092W, strain hpr5, stronger effect = lower value",0.983
same,normalized growth,"locus YJL095W, strain BCK1 (second series), stronger effect = lower value",0.996
same,normalized growth,"locus YJL095W, strain BCK1, stronger effect = lower value",0.976
same,normalized growth,"locus YJL115W, strain asf1, stronger effect = lower value",0.988
same,normalized growth,"locus YJL129C, strain trk1, stronger effect = lower value",1.01
same,normalized growth,"locus YJL134W, strain LCB3, stronger effect = lower value",1.03
same,normalized growth,"locus YJL154C, strain vps35, stronger effect = lower value",0.985
same,normalized growth,"locus YJL164C, strain tpk1, stronger effect = lower value",0.975
same,normalized growth,"locus YJL166W, strain qcr8, stronger effect = lower value",0.978
same,normalized growth,"locus YJL168C, strain set2, stronger effect = lower value",1.02
same,normalized growth,"locus YJL187C, strain SWE1 (second series), stronger effect = lower value",0.997
